Screening results: PubChem, National Center for Advancing Translational Sciences (NCATS)
ATXN2 expr inh: Primary qHTS for Inhibitors of ATXN expression; hit rate 0.72% among 360,000; Potency, µM (doses to about 57 µM), inactives show top-dose activity change, negative = inhibition, hits mostly inhibitors; HEK-293 ATXN2-luciferase reporter, luminescence, 24 h; note: % is set by controls: 0 for no effect and ±100 for the full control effect; nearly all actives have a fitted effect of over 55% in size
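ATXN2-luciferase reporter cells (luciferase flanked by upstream and downstream ATXN2 gene portions) were treated 24 h at 37 °C with compounds at up to 57 uM. SteadyGlo luminescence gave expression; GF-AFC fluorescence gave viability.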
S2 tox: Viability Counterscreen for Primary qHTS for Inhibitors of ATXN expression | S2 cells (HEK-293 line with an ATXN2-luciferase reporter) viability, CellTiter-Fluor protease fluorescence, 24 h | Potency, µM (highest dose often 56.7 µM), hits mostly cytotoxic | hit rate 0.49% among 400,000 | AID 651635, 2014; note: nearly all actives have a fitted effect of over 40% in size
ALOX12 inh: Primary qHTS assay for inhibitors of human arachidonate 12S-lipoxygenase (ALOX12): Round 2; Polyunsaturated fatty acid lipoxygenase ALOX12 (Homo sapiens), P18054; purified 12hLO, xylenol orange hydroperoxide absorbance; Potency, µM (highest dose often 108 µM), without a hit: at the top dose activity change, negative = inhibition, actives largely listed as inhibitors; hit rate 1.1% among 580,000; AID 1671190, 2021; note: % is set by controls: 0 for no effect and ±100 for the full control effect
Target sequence (P18054 whole entry, looked up): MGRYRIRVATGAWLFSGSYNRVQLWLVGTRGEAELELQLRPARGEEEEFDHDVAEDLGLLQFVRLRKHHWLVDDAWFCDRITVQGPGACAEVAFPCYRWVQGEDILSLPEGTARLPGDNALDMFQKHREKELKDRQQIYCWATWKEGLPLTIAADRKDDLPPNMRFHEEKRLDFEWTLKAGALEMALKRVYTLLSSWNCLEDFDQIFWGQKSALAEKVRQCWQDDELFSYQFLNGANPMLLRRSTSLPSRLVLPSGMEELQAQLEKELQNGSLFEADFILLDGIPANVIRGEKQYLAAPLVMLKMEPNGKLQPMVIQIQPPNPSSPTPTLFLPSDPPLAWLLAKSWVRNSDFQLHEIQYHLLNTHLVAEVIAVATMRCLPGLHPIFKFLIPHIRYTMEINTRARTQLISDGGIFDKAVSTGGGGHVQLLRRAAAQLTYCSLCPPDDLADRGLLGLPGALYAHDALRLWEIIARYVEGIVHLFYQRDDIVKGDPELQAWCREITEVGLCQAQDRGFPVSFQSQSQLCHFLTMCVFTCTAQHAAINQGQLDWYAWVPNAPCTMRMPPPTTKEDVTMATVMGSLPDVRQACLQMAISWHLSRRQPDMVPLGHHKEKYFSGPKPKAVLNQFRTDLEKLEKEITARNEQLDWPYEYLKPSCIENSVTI
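Hydroperoxide product was detected by ferrous iron/xylenol orange as the 573 to 405 nm absorbance ratio. Arachidonic acid at 40 uM (final) was turned over for 30 min at room temperature by 150 nM human 12hLO, pH 7.0 Hepes buffer, after 15 min compound preincubation.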
HepG2 tox: qHTS for Inhibitors of TGF-b: Cytotox Counterscreen; HepG2 CAGA-GFP viability, ATP luminescence, 18 h; Potency, µM (doses to about 46.1 µM), inactives show at the highest dose activity change, negative = cytotoxicity, hits mostly cytotoxic; hit rate 0.76% among 410,000
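HepG2 CAGA-GFP cells (1000/well, DMEM with 1% FBS) received compound, then TGF-beta at 500 pg/mL final, and were incubated 18 hours at 37 degrees C. Viability was read by CellTiter-Glo luminescence. Media-only wells were set as complete cell-killing and DMSO as no toxicity.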
TGFb inhibitor: qHTS for Inhibitors of TGF-b; HepG2 CAGA-GFP TGF-b/SMAD3 reporter, GFP fluorescence, 18 h; TGF-beta stimulated, 500 pg/mL final; Potency, µM (titrated, usually from 46.1 µM), for inactives: top-dose activity, negative = inhibition, hits mostly inhibitors; hit rate 1.2% among 410,000; AID 588855, 2011; note: % is set by controls: 0 for no effect and ±100 for the full control effect; nearly all actives have a fitted effect of over 65% in size
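Smad-responsive CAGA-GFP expression was quantified in HEPG2 cells exposed to compounds and 500 pg/mL final TGF-beta for 18 h at 37 degrees C; unstimulated wells defined full inhibition.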
* hit, by the source's call; i = inactive; u = inconclusive; x = no result shown; ! = a repeat was not active; [ ] = remark or other dose. Rows were chosen to be rich in hits. Some 2.7% of all compounds tested hit in one or more screens of this group. Calls come from the whole dose curve; as a rule, active = well fitted curve in the direction sought with a large enough effect; inconclusive = small, poorly fitted or top-dose-only effect, or another doubt; inactive = no such curve, though single readings can be large; an effect the other way counts as inactive or inconclusive. Potency is the fitted concentration of half-maximal effect.

SMILES	ATXN2 expr inh	S2 tox	ALOX12 inh	HepG2 tox	TGFb inhibitor
CC(C)(C)[C@H](N)C(=O)N[C@H]1CCC2C3CC=C4C[C@@H](O)CC[C@]4(C)C3CC[C@@]21C (stereo not given in full)	u	x	-8%	-97%	14µM*
O=C(Nc1cc(=O)[nH]c2nc(C(F)(F)F)nn12)c1ccc(Cl)cc1Cl	x	x	25µM*	x	x
COc1ccc(C(=O)c2c(N)c(C(=O)Nc3ccccc3C)c3ccccn23)cc1	x	x	0%	x	x
COc1ccccc1-n1cnnc1SCC(=O)c1ccc2c(c1)CCCC2	x	x	13%	x	x
Cc1ccc(CNC(=O)c2ccc(NC(=O)c3cc4c(=O)[nH]c(C)cn4n3)cc2)cc1	x	x	1%	x	x
Nc1cccc2nc3ccccc3cc12	7.9µM*	x	x	14%	u
Cc1ccccc1NC(=O)Cc1nc(COC(=O)c2ccc(S(C)(=O)=O)c([N+](=O)[O-])c2)cs1	x	u	x	-79%	13µM*
O=C(NCCc1noc(-c2ccncc2)n1)c1ccccc1	x	x	8.9µM*	x	x
CNS(=O)(=O)c1cc(NC(=O)C2Cc3ccc(C)cc3S2)ccc1C (stereo not given)	x	x	-6%	x	x
CCOc1cc(/C=C2\C(=O)N(CCc3ccc(OC)c(OC)c3)C(C)=C2C(=O)OC)ccc1O	-16%	i	u	-21%	-1%
CS(=O)(=O)N(CC(=O)Nc1ccc(CC#N)cc1)c1ccc(C23CC4CC(CC(C4)C2)C3)cc1	-28%	u	14%	-38%	7.1µM*
O=C(OCc1cn([C@H]2CN(CC3CCCCC3)[C@@H](c3ccc(Cl)cc3)C[C@@H]2O)nn1)c1ccccc1	u	x	0%	13µM*	18µM*
C=C1C(=O)O[C@H]2C[C@H]1[C@@H](OC(C)=O)C/C(C)=C/CC/C(C)=C\CC[C@]2(C)O	5.6µM*	7.9µM*	17%	-102%	3.2µM*
COc1ccc2[nH]c3c(=O)n(/N=C/[C@H]4C(C)C=C(C)CC4C)c(=O)[nH]c3c2c1 (stereo not given in full)	u	13µM*	u	7.1µM*	5µM*
CCNC(=O)COc1ncnc2ccc(Br)cc12	x	x	-47%	x	x
Cc1cc(SCC(=O)c2ccc(O)c(O)c2)nc2ccccc12	x	i	6.3µM*	-16%	-25%
S=C1NC2=C(CCCC2=C2SCCCS2)C(c2ccccc2)N1 (stereo not given)	9%	i	14µM*	-4%	-11%
O=[N+]([O-])c1ccc(NN=Cc2cccc([N+](=O)[O-])c2)cc1	u	u	u	-3%	-5%
Cc1[nH]c2ccccc2c1C1(O)C(=O)N(Cc2ccccc2)c2ccc(Br)cc21 (stereo not given)	u	i	u	-116%	u
CCOc1ccc(NC(=O)c2nn(C)c(=O)c3ccccc23)cc1S(=O)(=O)N(C)C	x	x	-2%	x	x
O=C(c1ccccc1)N(CCCl)C(=O)N(CCCl)C(=O)c1ccccc1	x	i	10µM*	-21%	-4%
COc1cccc(-c2nc(-c3cc4ccccc4o3)cs2)c1OC	x	x	-24%	x	x
CC1CC1CNC(=O)c1nccnc1N (stereo not given)	x	x	-16%	x	x
COc1ccccc1-n1c(SCC(=O)Nc2ccccc2C)nc(O)cc1=O	2%	i	-16%	-2%	36%
Cc1ccc(Cn2ccc(NC(=O)c3noc4c3CCc3ccccc3-4)n2)cc1	-3%	i	0%	4%	0%
SMILES	ATXN2 expr inh	S2 tox	ALOX12 inh	HepG2 tox	TGFb inhibitor
COc1ccc(C2c3ccc4ccccc4c3Oc3ncn(CCN(C)C)c(=N)c32)cc1 (stereo not given)	-29%	u	0%	-80%	16µM*
Cc1cnc(CNc2ncncc2-c2cccnc2)cn1	x	x	-25%	x	x
CC1CC(C)CN(C(=O)C(C)Cl)C1 (stereo not given)	x	x	-25%	x	x
Cc1ccc(C(=O)N2CCC(C(=O)c3ccc(F)cc3)CC2)cc1	x	i	-2%	0%	-27%
Cc1cccc(CNc2cc(-c3cccc(NS(C)(=O)=O)c3)ncn2)c1	x	x	35µM*	x	x
COc1cccc(-c2cnc3c(NC(C)=O)cc(-c4cccc(C(=O)NCCN(C)C)c4)cn23)c1	u	u	0%	13µM*	u
CCN(CC)C(=O)Cn1c(=O)n(CCCCCC(=O)Nc2ccccc2)c(=O)c2sccc21	7%	i	-20%	3.2µM*!	u
CCCCCCCCCCCCCCCC[n+]1ccc(C)c2ccccc21	x	x	x	11µM*	7.1µM*
O=[N+]([O-])c1cc(S(=O)(=O)Nc2ccccc2)ccc1N/N=C/c1cn(-c2ccccc2)nc1-c1cccs1	x	x	2%	x	x
COc1ccc(NS(=O)(=O)c2ccc3c(c2)[C@H]2C=CC[C@H]2[C@@H](c2ccc(C(=O)O)cc2)N3)cc1	1%	i	28µM*!	5%	11%
Fc1ccc(-n2[nH]nnc2=S)cc1N1CCCC1	20%	i	8.9µM*	0%	2%
COc1cccc(-c2cnc3c(NC=O)cc(-c4ccccc4)cn23)c1	0%	i	-10%	-30%	8.9µM*
CC(=O)CS(=O)(=O)c1ccc(Oc2ccc(S(=O)(=O)CC(C)=O)cc2)cc1	-23%	u	0%	4%	20%
O=C(NNC(=O)c1ccc(Oc2ccc(C3SCCS3)cc2)o1)c1ccc(Cl)cc1	x	i	143%	-23%	-12%
Cc1ccc(C)c(S(=O)(=O)NCCc2csc(-c3ccc(Cl)cc3)n2)c1	u	u	u	-94%	11µM*
Cc1ccc2ccc3c(c2n1)NS(=O)(=O)c1ccc(C(F)(F)F)cc1-3	x	x	x	4%	7.1µM*
COc1ccc(CNC(=O)c2ccc(-c3nc(CSc4ccccc4)c(C)o3)cc2)cc1	-10%	i	u	10µM*	u
O=C(CC(O)(c1ccccc1)C(F)(F)C(F)F)c1cccs1 (stereo not given)	2%	i	-7%	7%	-12%
COC(=O)C1=C(C)N(Cc2ccc(C)cc2)C(=O)/C1=C\c1cc(OC)c(OC)c(OC)c1	-11%	i	u	16µM*	u
COc1cc2c(NC3CCN(C)CC3)nc(N3CCCN(C)CC3)nc2cc1OCCOCCN(C)C	x	x	x	27%	19%
COc1cc(-c2ccc(C)cc2)nc2ccc(C(=O)N3CCC(C(N)=O)CC3)cc12	x	x	-11%	x	x
CCN1CNC(=S)N(CCc2ccccc2)C1	-12%	i	-25%	-1%	7%
